For six compounds, outcome results are on record in PubChem BioAssay AID2284379 (EPA ToxCast).

Molecules are shown by their SMILES. Inconclusive results are not listed. Active and inactive are the calls of the source. How the source made its calls: active means hit-call score of the fitted dose curve at least 0.9, where 1 is the maximum; inconclusive means response in the unintended direction; inactive means score below 0.9.

This assay can be described thus: ATG_M_32_EcoTox2: Attagene TRANS-FACTORIAL EcoTox-2 HepG2 Assay for M32 Transcription Factor (Internal Marker). The procedure: ATG_EcoTox2 is a cell-based, multiplexed assay created by modifying the existing Attagene TRANS-FACTORIAL system to include a panel of nuclear receptors from some or all the following species: human (Homo sapiens), african clawed frog (Xenopus laevis), rainbow trout (Oncorhynchus mykiss), japanese medaka (Oryzias latipes), and zebrafish (Danio rerio). The ECOTOX2-FACTORIAL format uses HepG2, a human liver cell line, with measurements taken at 24 hours after chemical dosing in a 24-well plate. ATG_M_32_EcoTox2 is one of 29 assay components calculated in the ATG_EcoTox2 assay. It is designed to make measurements of mRNA induction, a form of inducible reporter, as detected with fluorescence intensity signals by Reverse transcription polymerase chain reaction (RT-PCR) and Capillary electrophoresis technology.The assay endpoint ATG_M_32_EcoTox2 was analyzed in the positive analysis fitting direction relative to DMSO as the negative control and baseline of activity. Using a type of inducible reporter, measures of mRNA for gain-of-signal activity can be used to understand the background control at the transcription factor-level as they relate to the gene. Furthermore, this assay endpoint can be referred to as a secondary readout, because this assay has produced multiple assay endpoints where this one serves a background control function. To generalize the intended target to other relatable targets, this assay endpoint is annotated to the background measurement intended target family, where the subfamily is internal marker.
Human liver HepG2 cells are transiently transfected with multiple reporter transcription units (MRTUs) in 6-well plates using FuGene 6 reagent (Roche; 3 ml FuGene/1 mg DNA). The MRTU constructs are regulated by a cis-regulating element (promoter). Each RTU expresses a GAL4-UAS that regulates the transcription of a nearby target reporter gene sequence. A major difference between the CIS and TRANS system is that in CIS activities of endogenous TFs are measured, whereas the TRANS assay evaluates changes in activities of exogenous, chimeric NR-Gal4 proteins. […] At the end of 24 hour incubation, total RNA was isolated using TriZol reagent (Invitrogen). The isolated RNA is then reverse-transcribed using oligo(dT) primer and Mo-MLV reverse transcriptase (Invitrogen) with DNAse I (Ambion) treatment for 30 min. The one-tenth of the produced cDNA was amplified by PCR using Taq DNA polymerase (Invitrogen) and two reporter sequence-specific primers. The PCR products were fluorescently labeled by primer extension with 6-arboxyfluorescein (6-FAM) 5'-labeled reporter sequence-specific primer (2 min at 95 C, 20 s at 68 C and 10 min at 72 C) and these products were digested with 5U of HpaI (New England Biolabs) for 2h at 37 C. The fragments were purified using Qiaquick PCR columns (Qiagen), analyzed on an ABI 3130xL genetic analyzer (Applied Biosystems) with peak positions identified by using a set of X-rhodamine (ROX)-labeled MapMarker1000 molecular weight standards (BioVentures). The raw capillary electrophoresis data was processed using Attagraph software (Attagene).
Regarding `C[C@@H]1C[C@H]2[C@@H]3CCC4=CC(=O)C=C[C@]4(C)[C@@]3(F)[C@@H](O)C[C@]2(C)[C@@]1(O)C(=O)COP(=O)(O)O`, the compound was called inactive.

Regarding `CN(CCOc1ccc(CC2SC(=O)NC2=O)cc1)c1ccccn1` (stereo unspecified), the compound was classed as inactive.

For the compound `Cc1c(C)c2c(c(C)c1O)CCC(C)(COc1ccc(CC3SC(=O)NC3=O)cc1)O2` (stereo unspecified), the compound was classed as inactive.

Consider `Cc1nc(-c2ccc(C(F)(F)F)cc2)sc1C(=O)NCc1ccc(OC(C)(C)C(=O)O)cc1`, for which the outcome was inactive.

Take `CC(C)OC(=O)C(C)(C)Oc1ccc(C(=O)c2ccc(Cl)cc2)cc1`: the outcome was inactive.

`CC(c1cc2ccccc2s1)N(O)C(N)=O` (stereo unspecified): the result was inactive.
